Test results as given in PubChem BioAssay AID1159580 (chemical genetic matrix, 2015).
Screen size: about 5,500 compounds; about 2,000 (36%) were called active. Not shown: some 18% with an inconclusive outcome. The list shows a part of the results. A number with no mark means an inactive call. No stated cut-off is given here; in the data, active means normalized growth mostly below about 0.91 (no sharp cut-off); inconclusive means no clear call, values can overlap the other calls; inactive means mostly above about 0.92.

Assay: chemical genetic growth profiling, strain panel (AID 1159580);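 further: tested at 20 µM; growth read once vehicle control cultures reached saturation at 30 °C; 1 = growth at the plate median or of vehicle wells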
Details: S. cerevisiae deletion strains, growth OD

With CC1(C)C(C(Cl)Cl)C2(Cl)C(Cl)C(Cl)C1(Cl)C2(Cl)Cl (centres undefined) the normalized growth (locus YAL013W, strain DEP1, stronger effect = lower value) was 0.984, the normalized growth (locus YAL021C, strain ccr4, stronger effect = lower value) was 1.07 and the normalized growth (locus YAL026C, strain drs2, stronger effect = lower value) was 0.996. It also gave a normalized growth (locus YAL030W, strain snc1, stronger effect = lower value) of 0.984, a normalized growth (locus YBL061C, strain skt5, stronger effect = lower value) of 0.983 and a normalized growth (locus YBR009C, strain hhf1, stronger effect = lower value) of 0.976. It also gave a normalized growth (locus YBR021W, strain FUR4, stronger effect = lower value) of 0.996, a normalized growth (locus YBR023C, strain chs3, stronger effect = lower value) of 0.978 and a normalized growth (locus YBR171W, strain sec66, stronger effect = lower value) of 0.978. It also gave a normalized growth (locus YBR229C, strain ROT2, stronger effect = lower value) of 0.987, a normalized growth (locus YBR231C, strain swc5, stronger effect = lower value) of 0.979 and a normalized growth (locus YBR279W, strain paf1, stronger effect = lower value) of 0.992. It also gave a normalized growth (locus YCL011C, strain gbp2, stronger effect = lower value) of 0.993, a normalized growth (locus YCL016C, strain dcc1, stronger effect = lower value) of 0.979 and a normalized growth (locus YCL029C, strain bik1, stronger effect = lower value) of 0.972. For the same compound, the normalized growth (locus YCL061C, strain MRC1, stronger effect = lower value) was 0.981, the normalized growth (locus YCL069W, strain vba3, stronger effect = lower value) was 0.993 and the normalized growth (locus YCR088W, strain abp1, stronger effect = lower value) was 0.989. The normalized growth (locus YDL005C, strain med2, stronger effect = lower value) was 0.981, the normalized growth (locus YDL035C, strain GPR1, stronger effect = lower value) was 0.972 and the normalized growth (locus YDL040C, strain nat1, stronger effect = lower value) was 0.984. For the same compound, the normalized growth (locus YDL074C, strain BRE1, stronger effect = lower value) was 1.02, the normalized growth (locus YDL101C, strain DUN1, stronger effect = lower value) was 0.991 and the normalized growth (locus YDL134C, strain PPH21, stronger effect = lower value) was 0.986. The normalized growth (locus YDL185W, strain tfp1, stronger effect = lower value) was 0.989, the normalized growth (locus YDL192W, strain arf1, stronger effect = lower value) was 0.978 and the normalized growth (locus YDR001C, strain nth1, stronger effect = lower value) was 0.992. For the same compound, the normalized growth (locus YDR069C, strain doa4, stronger effect = lower value) was 0.967, the normalized growth (locus YDR101C, strain arx1, stronger effect = lower value) was 0.99 and the normalized growth (locus YDR137W, strain rgp1, stronger effect = lower value) was 0.839 (active). For the same compound, the normalized growth (locus YDR150W, strain NUM1, stronger effect = lower value) was 0.999, the normalized growth (locus YDR159W, strain sac3, stronger effect = lower value) was 0.892 and the normalized growth (locus YDR162C, strain NBP2, stronger effect = lower value) was 0.988. The normalized growth (locus YDR195W, strain ref2) was 0.997, the normalized growth (locus YDR297W, strain sur2, stronger effect = lower value) was 0.977 and the normalized growth (locus YDR318W, strain mcm21, stronger effect = lower value) was 0.971. The normalized growth (locus YDR334W, strain swr1, stronger effect = lower value) was 0.997, the normalized growth (locus YDR335W, strain msn5, stronger effect = lower value) was 0.993 and the normalized growth (locus YDR388W, stronger effect = lower value) was 0.959. The normalized growth (locus YDR392W, strain spt3, stronger effect = lower value) was 0.836, the normalized growth (locus YDR502C, strain sam2, stronger effect = lower value) was 0.974 and the normalized growth (locus YEL003W, strain gim4, stronger effect = lower value) was 0.984. The normalized growth (locus YEL037C, strain rad23, stronger effect = lower value) was 0.995, the normalized growth (locus YEL061C, strain CIN8 (second series), stronger effect = lower value) was 0.995 and the normalized growth (locus YEL061C, strain CIN8, stronger effect = lower value) was 0.994. The normalized growth (locus YER015W, strain faa2, stronger effect = lower value) was 0.979, the normalized growth (locus YER016W, strain bim1, stronger effect = lower value) was 0.984 and the normalized growth (locus YER110C, stronger effect = lower value) was 0.981. The normalized growth (locus YER111C, strain swi4, stronger effect = lower value) was 1, the normalized growth (locus YER155C, strain BEM2 (second series), stronger effect = lower value) was 0.965 and the normalized growth (locus YER155C, strain BEM2, stronger effect = lower value) was 0.983. The normalized growth (locus YER167W, strain BCK2, stronger effect = lower value) was 0.968, the normalized growth (locus YFR010W, strain ubp6, stronger effect = lower value) was 1 and the normalized growth (locus YGL078C, strain dbp3, stronger effect = lower value) was 0.975. The normalized growth (locus YGL086W, strain mad1, stronger effect = lower value) was 0.981, the normalized growth (locus YGL167C, strain pmr1, stronger effect = lower value) was 0.973 and the normalized growth (locus YGL173C, strain kem1, stronger effect = lower value) was 0.972. The normalized growth (locus YGL227W, strain vid30, stronger effect = lower value) was 0.99, the normalized growth (locus YGL240W, strain doc1, stronger effect = lower value) was 0.963 and the normalized growth (locus YGL248W, strain PDE1, stronger effect = lower value) was 0.991. It also gave a normalized growth (locus YGL253W, strain hxk2, stronger effect = lower value) of 0.989, a normalized growth (locus YGR078C, strain PAC10, stronger effect = lower value) of 0.989 and a normalized growth (locus YGR135W, strain pre9, stronger effect = lower value) of 0.971. The normalized growth (locus YGR229C, strain SMI1, stronger effect = lower value) was 0.962, the normalized growth (locus YGR252W, strain gcn5, stronger effect = lower value) was 0.962 and the normalized growth (locus YHR013C, strain ard1, stronger effect = lower value) was 0.798 (active). It also gave a normalized growth (locus YHR027C, strain rpn1, stronger effect = lower value) of 0.977, a normalized growth (locus YHR030C, strain SLT2, stronger effect = lower value) of 0.965 and a normalized growth (locus YHR079C, strain IRE1 (second series), stronger effect = lower value) of 0.965. For the same compound, the normalized growth (locus YHR094C, strain hxt1, stronger effect = lower value) was 0.974, the normalized growth (locus YHR129C, strain ARP1, stronger effect = lower value) was 0.996 and the normalized growth (locus YHR142W, strain chs7, stronger effect = lower value) was 0.992. The normalized growth (locus YHR200W, strain rpn10, stronger effect = lower value) was 0.977, the normalized growth (locus YIL066C, strain RNR3, stronger effect = lower value) was 0.955 and the normalized growth (locus YIL073C, strain SPO22, stronger effect = lower value) was 0.883. The normalized growth (locus YIL125W, strain kgd1, stronger effect = lower value) was 0.979, the normalized growth (locus YIR030C, strain dcg1, stronger effect = lower value) was 0.972 and the normalized growth (locus YJL092W, strain hpr5, stronger effect = lower value) was 0.986. For the same compound, the normalized growth (locus YJL095W, strain BCK1 (second series), stronger effect = lower value) was 0.983, the normalized growth (locus YJL095W, strain BCK1, stronger effect = lower value) was 0.991 and the normalized growth (locus YJL115W, strain asf1, stronger effect = lower value) was 0.99. The normalized growth (locus YJL129C, strain trk1, stronger effect = lower value) was 0.841 (active), the normalized growth (locus YJL134W, strain LCB3, stronger effect = lower value) was 0.986 and the normalized growth (locus YJL154C, strain vps35, stronger effect = lower value) was 0.993. The normalized growth (locus YJL164C, strain tpk1, stronger effect = lower value) was 0.975, the normalized growth (locus YJL166W, strain qcr8, stronger effect = lower value) was 0.904 and the normalized growth (locus YJL168C, strain set2, stronger effect = lower value) was 0.978. For the same compound, the normalized growth (locus YJL187C, strain SWE1 (second series), stronger effect = lower value) was 0.983 and the normalized growth (locus YJL187C, strain SWE1, stronger effect = lower value) was 0.988.
